Screening results from PubChem.
In the library only some 2% were active in any assay of this set; here they are far more common.
Gli-Sufu block = Gli-Sufu pathway antagonism; actives 0.74% (n = 340,000); Sufu-KO-LIGHT fibroblasts, Gli luciferase reporter luminescence; AID 588413; inhibition, % at 5 µM;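 active = inhibition above about 55%, limit read from the data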;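 note: 0% = DMSO-treated cells and 100% = wells with medium but no cells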
697 NFkB inh = lowers PMA/ionomycin-induced NF-kB signal in 697 B cells. AID 435022. 697 B-cell NF-kB luciferase reporter, 16 h. actives 0.33% (n = 330,000). inhibition, % at 4 µM; in the data active = inhibition above about 35%
GalR3 antag = human GalR3 antagonism; actives 0.44% (n = 360,000); O60755; HEK293 GalR3-CNG cAMP membrane potential fluorescence; galR3 body fused to GalR1 C-terminus; AID 651719; inhibition, % at 3 µM;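 active = inhibition above the screen-wide average plus 3 SD, cut at about 13% in these data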;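 note: forskolin and galanin both at EC90 stimulate the cells; cAMP rise reported by CNG channel membrane potential dye signal; 0% = forskolin plus galanin with DMSO and 100% = forskolin alone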
Target sequence (O60755 1-299 limits assumed): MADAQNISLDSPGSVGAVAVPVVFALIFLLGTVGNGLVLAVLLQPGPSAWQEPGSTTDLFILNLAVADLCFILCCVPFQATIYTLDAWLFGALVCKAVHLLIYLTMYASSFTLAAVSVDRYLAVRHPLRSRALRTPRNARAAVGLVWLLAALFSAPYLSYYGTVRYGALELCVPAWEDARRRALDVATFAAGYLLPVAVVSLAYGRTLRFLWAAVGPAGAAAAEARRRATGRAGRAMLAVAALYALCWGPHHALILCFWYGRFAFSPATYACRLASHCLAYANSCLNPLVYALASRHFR
Jurkat NFkB inh = inhibitors of the PMA/ionomycin-induced NF-kB reporter in Jurkat cells. PMA/ionomycin-induced NF-kB luciferase reporter, luminescence. inhibition, % at 4 µM. AID 435003. actives 0.53% (n = 330,000); in the data active = inhibition above about 50%
COUP-TFII inh = NR2F2 (human) inhibition, primary screen. P24468. HEK293T NGFI-A luciferase reporter, luminescence. inhibition, % at 8.6 µM. actives 0.7% (n = 370,000);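 active = inhibition above a per-plate cutoff, mean inhibition of test wells between control levels plus 3 SD, cut at about 38% in these data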;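 note: cells cotransfected with COUP-TFII expression vector driving the NGFI-A reporter; 0% = median of COUP-TF2 test wells and 100% = reporter-only cells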
GalR3 conf = confirmation of human galanin receptor 3 antagonists | HEK293 GalR3 CNG cAMP biosensor, membrane potential fluorescence; galR3 fused to GalR1 carboxy tail; challenged with forskolin and galanin at EC90 | actives 59% (n = 1,600) | shares compounds with GalR3 antag | inhibition, % at 3 µM;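 active = inhibition above the primary screen's cutoff, the mean inhibition of all screened compounds plus 3 SD, cut at about 13% in these data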;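 note: 0% = forskolin plus galanin and 100% = forskolin alone with DMSO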
CNG parental = acts as nonspecific agonist in parental HEK-CNG cells; shares compounds with GalR3 antag; HEK293-CNG parental cells, cAMP membrane potential fluorescence; normalised: DMSO wells 0%, forskolin wells 100%; activation, % at 3 µM; actives 10% (n = 1,600); AID 652268; in the data active = activation above about 1.3%
The depositor's hits bear a star; nt = no result shown.

SMILES | Gli-Sufu block | 697 NFkB inh | GalR3 antag | Jurkat NFkB inh | COUP-TFII inh | GalR3 conf | CNG parental
O=C1/C(=C\c2ccc(O)cc2)SC(=S)N1Cc1ccccc1 | -11 | 3 | -14 | 8 | -19 | nt | nt
COc1ccc(-c2cc(-c3n[nH]c(=S)n3-c3cccc4ccccc34)[nH]n2)cc1 | 3 | 8 | 52* | -4 | -8 | 49* | 0
CC(C)C(=O)NC(c1ccc(Cl)cc1Cl)c1ccc2cccnc2c1O (stereo not given) | 28 | -26 | -11 | 47 | -33 | nt | nt
O=[N+]([O-])c1ccc2[nH]nc(-c3ccccc3)c2c1 | 15 | -21 | -3 | -24 | 2 | nt | nt
Cc1cnc(C=O)c2cccc([N+](=O)[O-])c12 | nt | nt | 34* | nt | -3 | 14* | 0
O=C1OCc2ccc(NC(=O)c3sccc3Cl)cc21 | -8 | -1 | 15* | -2 | -7 | 7 | 0
COc1cc(CN(C)CC(=O)c2[nH]c(C)c(C(C)=O)c2C)ccc1OC(F)F | 42 | -3 | 19* | 19 | 25 | 12 | 0
O=C(COCc1ccccc1)NC1CCCCN(Cc2cccc(Cl)c2)C1=O (stereo not given) | nt | nt | nt | nt | -3 | nt | nt
COc1ccc(C2=NS(=O)(=O)N(C)C(C(=O)N(C)Cc3ccccc3)=C2)cc1OC | 0 | 11 | 15* | 16 | 2 | 22* | -1
O=[N+]([O-])c1cc(CN2CCOCC2)c2cccnc2c1O | -10 | nt | nt | nt | nt | nt | nt
CC(=O)NCCC1CCN(c2nc3nonc3nc2N(C)Cc2ccccc2)CC1 | 2 | 5 | 20* | -5 | -2 | 0 | 0
Cc1sc2nc(COC(=O)CNC(=O)c3ccc(F)cc3Cl)[nH]c(=O)c2c1C | nt | nt | nt | nt | 8 | nt | nt
CC(CCc1ccc(O)cc1)NCc1ccc(Br)cc1 (stereo not given) | 18 | -13 | 31* | 10 | -17 | 58* | 1
Cn1c(NC2=NC3(CCCC3)C3=C(CCCC3=O)N2)nc2ccccc21 | nt | nt | nt | nt | -8 | nt | nt
COCCN1Cc2cccc(C(=O)Nc3cc(OC)ccc3OC)c2C1=O | -16 | 19 | 45* | -7 | -6 | 52* | 0
CCS(=O)(=O)c1ccc(O)c(NC(=O)/C=C/c2ccccc2)c1 | -23 | -3 | 13* | 5 | -34 | 0 | 0
CC(C)(C)OC(=O)NCc1cc(F)ccc1/C=C/S(=O)(=O)NC1CCCC1 | nt | nt | nt | nt | -3 | nt | nt
Cc1cc(N2CCN(CC(C)(C)O)C[C@@H]2C)ccc1N1CCN(Cc2ccccc2)[C@H](C)C1 | nt | nt | -5 | nt | -11 | nt | nt
CCCCC(=O)N/N=C/c1ccc(N2CCOCC2)c([N+](=O)[O-])c1 | -12 | nt | 14* | nt | -10 | 11 | 0
COC(=O)[C@]12C[C@H](CC(=O)N3CCOCC3)C(=O)N(CCC3=CCCCC3)C1=C[C@H](C(C)C)O[C@@H]2C1CC1 | nt | nt | nt | nt | 6 | nt | nt
CCC1=Nc2cc(C(=O)NCC3CCCO3)ccc2Sc2ccc(Cl)cc21 (stereo not given) | -4 | -18 | 16* | 37 | -35 | 9 | 0
Cc1ccc(/C(N)=N/OC(=O)CCC2CCCC2)cc1 | -17 | -33 | 13* | -56 | 21 | -2 | 0
O=S(=O)(c1ccc(F)cc1)n1c(CN2CCOCC2)nc2ccccc21 | nt | nt | nt | nt | 10 | nt | nt
Cn1c(=O)c2c(ncn2Cc2ccc(Cl)cc2)n(C)c1=O | 1 | -5 | 15* | 6 | 18 | 0 | 0
CCS(=O)(=O)Nc1ccc2c(c1)C(=O)N(C)[C@@H]1CC[C@H](CC(=O)NCCOC)O[C@H]1CO2 | nt | nt | nt | nt | -7 | nt | nt
SMILES | Gli-Sufu block | 697 NFkB inh | GalR3 antag | Jurkat NFkB inh | COUP-TFII inh | GalR3 conf | CNG parental
Cc1nc([N+](=O)[O-])c(Sc2nc3ccccc3[nH]2)n1Cc1ccccc1 | 0 | -17 | -5 | 13 | 4 | nt | nt
COc1ccc(-c2noc(C3CCCN(C(=O)Nc4ccc(Cl)cc4)C3)n2)cc1 (stereo not given) | nt | nt | nt | nt | -12 | nt | nt
O=C(O)/C=C/C(=O)c1ccc2c(c1)CCc1ccccc1-2 | -66 | -54 | 25* | 3 | -11 | 16* | 1
CCOc1cc(C(C(=O)NCC2CCCO2)N(C(=O)Cn2nnc3ccccc32)c2ccccc2C(C)=O)ccc1O (stereo not given) | 4 | 3 | 15* | 1 | -9 | 14* | 0
COc1cccc(Cn2cc(COC(=O)N3CCOCC3)nn2)c1 | nt | nt | nt | nt | 0 | nt | nt
Cc1oc(-c2ccccc2)cc1C(=O)Nc1cccc(/C=C/C(=O)O)c1 | 3 | 7 | 75* | 11 | -8 | 111* | 0
CCc1nc2ccc(C(=O)Nc3ccc4c(c3)OCC(=O)N4)cn2c1N(CC)CCOC | nt | nt | 15* | nt | -28 | 11 | 0
Cc1ccc(C(=O)N2CCCC(CCC(=O)N3CCN(c4ccccn4)CC3)C2)cn1 (stereo not given) | 2 | 7 | 13* | 11 | 9 | 8 | 0
CCC(C)N(C(=O)CSc1nnc(-c2cc(OC)c(OC)c(OC)c2)o1)C(C)CC (stereo not given) | nt | nt | nt | nt | 12 | nt | nt
COc1ccc(C(=O)NCC(=O)OCC(=O)c2ccc3c(c2)NC(=O)CO3)cc1OC | 4 | 9 | 72* | -1 | 5 | -2 | 0
COc1ccccc1CNC(=O)[C@H](CCSC)NC(=O)[C@@H]1Cc2ccccc2CN1 | -23 | -6 | 22* | 9 | 15 | 12 | 0
O=C(c1cccs1)n1ccc2ccc(-c3ccc4ccn(C(=O)c5cccs5)c4c3)cc21 | nt | nt | nt | nt | -2 | nt | nt
O=C(Nc1ccc2c(c1)OCO2)N1CCC(c2nc3ccc(Cl)cc3[nH]2)CC1 | nt | nt | nt | nt | -17 | nt | nt
O=C1NCC(COc2cccc3ccccc23)O1 (stereo not given) | 0 | -3 | 19* | 13 | -5 | 7 | 0
Nc1ncnc2c1ncn2[C@@H]1O[C@H](C(=O)NS(=O)(=O)c2ccccc2[N+](=O)[O-])[C@@H](O)[C@H]1O | nt | nt | 39* | nt | -18 | 27* | 0
CN(C(=O)c1cccc(NC(=O)Cc2ccc(NC(=O)C3CCCN(C(=O)CCc4ccccc4)C3)cc2)c1)C1CC1 (stereo not given) | 11 | nt | -2 | nt | 10 | nt | nt
N#C/C(N=Nc1ccccc1O)=N\Nc1ccccc1O | 17 | -89 | 61* | 0 | 3 | 84* | -2
